Activity calls are given as the source filed them. Unless noted, how the calls were made is not given here.
Columns and labels:
[1] = A549 cell viability effects, profiling panel, calcein-AM fluorescence, 48 h, basal (AID 1162); conditions: higher = more signal; further: test concentration not given here
[2] = adipocyte viability effects, profiling panel, cell-based, 3T3-L1 adipocytes, calcein-AM fluorescence, 48 h, basal (AID 1163); conditions: 3T3-L1 adipocytes viability, higher = more signal; further: test concentration not given here
[3] = HepG2 cell viability effects, profiling panel, calcein-AM fluorescence, 48 h, basal (AID 1164); conditions: higher = more signal; further: test concentration not given here
[4] = MM1S cell viability effects, profiling panel, calcein-AM fluorescence, 48 h, basal (AID 1165); conditions: higher = more signal;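 further: viability of MM1S multiple myeloma cells under basal unstimulated conditions; test concentration not given here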
[5] = basal RPMI8226 viability, no added stimulus, profiling panel, cell-based, calcein-AM fluorescence, 48 h, PK04 Diversity Set (AID 1166); conditions: RPMI8226 myeloma viability, higher = more signal;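 further: cells grown under basal conditions without added stimulus; test concentration not given here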
[6] = basal HepG2 mitochondrial membrane potential changes, profiling panel, cell-based, JC-1 fluorescence, 24 h, 100 nL compound (AID 1167); conditions: higher = more signal; further: test concentration not given here
[7] = basal 3T3-L1 adipocyte mitochondrial potential changes, profiling panel, cell-based, JC-1 fluorescence, 3T3-L1 adipocytes, 24 h, 100 nL compound (AID 1168); conditions: JC-1 mitochondrial fluorescence, higher = more signal, called active from +8 up or from −8 down; further: test concentration not given here
[8] = basal RPMI8226 mitochondrial membrane potential changes, profiling panel, cell-based, JC-1 fluorescence, 24 h, 100 nL compound (AID 1169); conditions: RPMI8226 myeloma, JC-1 mitochondrial potential fluorescence, higher = more signal; further: test concentration not given here
[9] = basal MM1S mitochondrial membrane potential changes, profiling panel, cell-based, JC-1 fluorescence, 24 h, 100 nL compound (AID 1170); conditions: higher = more signal; further: test concentration not given here
[10] = A549 lung cancer cell viability effects, profiling panel, resazurin fluorescence, 24 h, PK04 Diversity Set (AID 1171); conditions: higher = more signal, called active from +8 up or from −8 down; further: test concentration not given here
[11] = HepG2 liver cancer cell viability effects, profiling panel, resazurin fluorescence, 24 h, PK04 Diversity Set (AID 1172); conditions: higher = more signal; further: test concentration not given here
[12] = basal S. cerevisiae growth modulation, no modifier, primary screen, OD600, strain BY4716, 24 h, basal condition (AID 1173); conditions: OD600, 24 h, higher = more signal, called active from +8 up or from −8 down
[13] = MM1S myeloma cell viability, profiling panel, resazurin fluorescence, basal, 24 h, PK04 Diversity Set (AID 1174); conditions: higher = more signal, called active from +8 up or from −8 down;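 further: MM1S multiple myeloma cell line; test concentration not given here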
[14] = biological target: Dihydroorotate dehydrogenase (quinone), mitochondrial (Plasmodium falciparum (isolate 3D7)) (UniProt Q08210); assay: PfDHODH enzyme inhibitors, primary screen, biochemical, C-terminal His tag, absorbance 600 nm (AID 1175); conditions: DCIP absorbance 600 nm, higher = more signal, called active from +8 up or from −8 down;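 further: recombinant parasite enzyme with a five histidine tag at its C terminus; test concentration not given here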
[15] = P. aeruginosa biofilm formation inhibitors, primary screen, strain PAO1, LB-PBS medium, absorbance 600 nm (AID 1176); further: test concentration not given here; conditions: P. aeruginosa PAO1 growth/biofilm, A600, 12 h; higher = more signal
[16] = S. cerevisiae RM11-1a growth modifiers, primary screen, strain RM11-1a, OD600, basal, 24 h (AID 1177); conditions: OD600, 24 h, higher = more signal, called active from +8 up or from −8 down;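 further: cultures grown under basal conditions with no added stressor; test concentration not given here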
[17] = E. coli acrAB mutant growth effects, primary screen, E. coli filamentation inducers, strain DRC39, OD650, 24 h (AID 1178); conditions: higher = more signal, called active from +8 up or from −8 down;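 further: growth measured as culture turbidity by optical density at 650 nm; test concentration not given here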
[18] = E. coli acrAB mutant growth effects, primary screen, E. coli filamentation inducers, strain DRC39, OD650, 48 h (AID 1179);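 further: screen aims at cell division blockers that make cells filament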; conditions: E. coli DRC39 delta-acrAB growth, higher = more signal, called active from +8 up or from −8 down
[19] = RPMI8226 myeloma cell viability, profiling panel, resazurin fluorescence, basal, 24 h, PK04 Diversity Set (AID 1180); conditions: higher = more signal;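 further: RPMI8826 multiple myeloma cell line at 5000 cells per well; test concentration not given here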
[20] = biological target: E3 ubiquitin-protein ligase XIAP (Homo sapiens) (UniProt P98170); assay: XIAP binders, primary screen, biophysical, small-molecule microarray, fluorescence 635 nm (AID 1181); conditions: small-molecule microarray binding, higher = more signal;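 further: score merges 667 nm emission and signal to noise over triplicate slides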
Sequence of E3 ubiquitin-protein ligase XIAP (Homo sapiens) (P98170 whole entry, looked up): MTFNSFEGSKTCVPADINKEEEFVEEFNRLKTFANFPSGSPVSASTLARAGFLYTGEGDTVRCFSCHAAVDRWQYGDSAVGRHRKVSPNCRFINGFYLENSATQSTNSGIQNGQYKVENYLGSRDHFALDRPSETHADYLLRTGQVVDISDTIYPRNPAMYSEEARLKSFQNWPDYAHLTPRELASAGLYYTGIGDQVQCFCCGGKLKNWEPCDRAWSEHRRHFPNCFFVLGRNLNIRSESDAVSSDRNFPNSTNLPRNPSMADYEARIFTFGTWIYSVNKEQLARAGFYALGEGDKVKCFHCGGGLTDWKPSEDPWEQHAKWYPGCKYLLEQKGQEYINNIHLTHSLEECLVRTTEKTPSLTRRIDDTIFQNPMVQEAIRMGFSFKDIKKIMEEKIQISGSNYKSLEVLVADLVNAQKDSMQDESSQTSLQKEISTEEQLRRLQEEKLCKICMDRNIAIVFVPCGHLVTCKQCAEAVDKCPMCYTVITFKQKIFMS

Sequence of Dihydroorotate dehydrogenase (quinone), mitochondrial (Plasmodium falciparum (isolate 3D7)) (Q08210 whole entry, looked up): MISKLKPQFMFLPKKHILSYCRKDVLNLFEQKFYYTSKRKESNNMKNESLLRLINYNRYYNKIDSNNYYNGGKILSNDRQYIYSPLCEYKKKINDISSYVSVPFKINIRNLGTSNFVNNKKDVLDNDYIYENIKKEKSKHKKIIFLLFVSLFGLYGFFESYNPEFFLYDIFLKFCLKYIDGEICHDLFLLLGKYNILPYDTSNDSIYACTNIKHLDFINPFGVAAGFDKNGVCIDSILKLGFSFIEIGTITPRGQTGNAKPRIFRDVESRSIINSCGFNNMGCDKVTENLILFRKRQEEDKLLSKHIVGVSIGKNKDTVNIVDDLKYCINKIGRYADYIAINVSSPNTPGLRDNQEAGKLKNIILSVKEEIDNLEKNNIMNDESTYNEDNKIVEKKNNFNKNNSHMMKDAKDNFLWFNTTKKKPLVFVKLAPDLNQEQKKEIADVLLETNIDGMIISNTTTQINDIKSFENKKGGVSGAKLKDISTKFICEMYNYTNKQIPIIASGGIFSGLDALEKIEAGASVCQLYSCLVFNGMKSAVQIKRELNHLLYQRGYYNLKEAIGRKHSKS

Row | SMILES | z-score [1] | z-score [2] | z-score [3] | z-score [4] | z-score [5] | z-score [6] | z-score [7] | z-score [8] | z-score [9] | z-score [10] | z-score [11] | z-score [12] | z-score [13] | composite z-score [14] | z-score [15] | z-score [16] | z-score [17] | z-score [18] | z-score [19] | composite z-score [20]
1 | CCOC(=O)C[C@H]1[C@H](OC(=O)c2ccccc2-c2ccccc2)[C@@H](NC(=O)c2ccccc2)c2cc(OCCCO)ccc2N1C(=O)Cc1ccc(OC)cc1 | 1.29 | 0.182 | 0.144 | -0.128 | 0.206 | 1.02 | -0.387 (inactive) | -1.04 | 0.277 | 0.995 (inactive) | 0.834 | 0.606 (inactive) | -0.397 (inactive) | -0.369 (inactive) | 0.142 (inactive) | 0.143 (inactive) | 0.228 (inactive) | 0.15 (inactive) | -0.37 | 0.0871
2 | O=C1N(CCS(=O)(=O)c2ccccc2)c2ccccc2[C@H]2OC(c3ccc(OCCCO)cc3)=N[C@@]12CCS(=O)(=O)c1ccccc1 | 0.571 | 0.771 | 0.504 | 0.201 | -0.0504 | -0.38 | 2.29 (inactive) | -0.371 | -1.23 | 0.789 (inactive) | 0.248 | 2.94 (inactive) | 0.685 (inactive) | 0.761 (inactive) | 0.591 (inactive) | 3.96 (inactive) | 2.37 (inactive) | 1.04 (inactive) | 0.488 | 0.0197
3 | CCCNC(=O)[C@@]1(Sc2ccc(C)cc2)CC(=O)N(Cc2ccccc2)[C@@H]1c1ccc(CO)cc1I | -0.422 | -0.525 | 0.0653 | -2.18 | -2.52 | -0.901 | -0.686 (inactive) | -0.935 | -1.89 | 0.198 (inactive) | -0.38 | -2.59 (inactive) | -3.26 (inactive) | -11.5 (active) | 1.14 (inactive) | -0.598 (inactive) | 0.214 (inactive) | 0.0547 (inactive) | -2.81 | 0.0471
4 | CCCCCCC#C[Si](O[C@H](c1ccccc1)c1cn(Cc2cccc(Cl)c2)nn1)(C(C)C)C(C)C | 1.11 | -0.896 | 0.761 | 0.481 | -0.695 | 3.44 | 0.169 (inactive) | -0.149 | -1.06 | 2.58 (inactive) | 0.809 | -0.419 (inactive) | 1.31 (inactive) | -0.0872 (inactive) | 0.101 (inactive) | 0.738 (inactive) | 0.804 (inactive) | 1.19 (inactive) | 2.01 | -0.0447
5 | CN(C)C(=O)[C@]1(Cc2ccccc2N=[N+]=[N-])N=C(c2ccc(OCCCO)cc2)O[C@@H]1c1ccccc1CN=[N+]=[N-] | -0.409 | 1.01 | -0.386 | -2.39 | -3.03 | 0.38 | -0.286 (inactive) | -0.992 | -1.09 | 1.59 (inactive) | 2.37 | -1.93 (inactive) | -1.13 (inactive) | -0.106 (inactive) | -0.165 (inactive) | -0.495 (inactive) | 0.804 (inactive) | 0.7 (inactive) | -0.997 | 0.152
6 | COc1ccc([Si](C)(C)[C@@H]2[C@@H](CCO)O[C@]3(C(=O)N(Cc4ccccc4)c4ccc(N5C(=O)COc6ccccc65)cc43)[C@H]2C)cc1 | -1.4 | 0.155 | -1.08 | -2.24 | -0.0589 | 0.102 | 0.222 (inactive) | -0.741 | -0.857 | -0.177 (inactive) | 1.52 | 2.09 (inactive) | -0.657 (inactive) | -0.0636 (inactive) | 1.2 (inactive) | 4.54 (inactive) | -0.141 (inactive) | -0.266 (inactive) | -0.976 | -0.0599
7 | COc1ccc(C#Cc2ccc3c(c2)[C@]2(C(=O)N3)[C@H](c3ccc(OCCO)cc3)N3[C@H](c4ccccc4)[C@H](c4ccccc4)OC(=O)[C@H]3[C@@H]2C(=O)N2CCN(c3ncccn3)CC2)cc1 | -0.446 | 1.15 | -0.646 | 0.496 | -0.106 | -0.851 | 4.27 (inactive) | -0.507 | -0.816 | 1.32 (inactive) | 1.45 | 1.56 (inactive) | 1.48 (inactive) | -1.7 (inactive) | 1.66 (inactive) | 1.92 (inactive) | 0.101 (inactive) | -0.344 (inactive) | 1.61 | 0.16
8 | O=C1C[C@@](C(=O)NCc2ccccc2)(c2ccc([N+](=O)[O-])cc2)[C@@H](c2ccc(CO)cc2I)N1C1CCCCC1 | 1.14 | 0.317 | 0.593 | -1.6 | -1.22 | 1.67 | 0.254 (inactive) | -0.572 | 0.576 | 0.75 (inactive) | -0.327 | 0.432 (inactive) | 0.566 (inactive) | 0.634 (inactive) | -0.301 (inactive) | 1.88 (inactive) | 0.445 (inactive) | -0.0118 (inactive) | 0.787 | -0.115
9 | COc1ccc([Si](C)(C)[C@H]2[C@H](CCO)O[C@@]3(C(=O)N(Cc4cccc(N5CCOC5=O)c4)c4ccccc43)[C@@H]2C)cc1 | -0.162 | -0.824 | -0.925 | -2.43 | -3.25 | -0.0995 | 2.01 (inactive) | -1.09 | -1.79 | -2.22 (inactive) | -1.55 | 1.34 (inactive) | -4.67 (inactive) | -0.287 (inactive) | 2 (inactive) | 4.7 (inactive) | 0.803 (inactive) | 0.113 (inactive) | -3.21 | -0.0755

Source: PubChem BioAssay
